Only some compounds are listed: those with a hit (about 7.8% of all), similar ones and a draw of the others.
MARV entry inh = qHTS for inhibitors of binding or entry into cells for Marburg Virus; Potency, µM (top dose mostly 37.8 µM), without a hit: at the highest dose activity change, negative = inhibition, hits mostly inhibitors; Marburg virus pseudotyped entry inhibition, cell reporter; 300,000 tested, 1.8% active; calls by dose curve; tested in HEK293 cells; also: potency is read from the fitted curve at half-maximal effect
Vaccinia Venus = qHTS for Stage-Specific Inhibitors of Vaccinia Orthopoxvirus: Venus Reporter Primary qHTS | Vaccinia virus Venus reporter expression, fluorescence | Potency, µM (doses to about 36.5 µM), inactives show at the highest dose activity change, negative = inhibition, usual class: inhibitors | 330,000 tested, 0.46% active; calls by dose curve; tested in A549 cells; also: potency is read from the fitted curve at half-maximal effect; nearly all actives have a fitted effect of over 30% in size
Vaccinia mCherry = qHTS for Stage-Specific Inhibitors of Vaccinia Orthopoxvirus: mCherry Reporter Primary qHTS. Vaccinia virus mCherry reporter infection, fluorescence. Potency, µM (series often up to 36.5 µM), for the others: top-dose activity change, negative = inhibition, most hits filed as inhibitors. 310,000 tested, 0.63% active. AID 720579, 2013; calls by dose curve; tested in A549 cells; also: potency is read from the fitted curve at half-maximal effect; nearly all actives have a fitted effect of over 35% in size
Lassa entry inh = qHTS for Inhibitors of binding or entry into cells for Lassa Virus; Lassa virus pseudotype entry inhibition, cell reporter; Potency, µM (titrated, usually from 37.9 µM), for inactives: top-dose activity change, negative = inhibition, hits mostly inhibitors; 300,000 tested, 1.2% active; calls by dose curve; tested in HEK293 cells; also: potency is read from the fitted curve at half-maximal effect; nearly all actives have a fitted effect of over 50% in size
HCMV antiviral = qHTS Assay for inhibitors of the human cytomegalovirus (HCMV); activity change, negative = inhibition, % at 57.5 µM; AID 1259415, 2018; HFF cells, HCMV-luciferase reporter, 72 h; hits give low values; 410,000 tested, 4.5% active; in the data active = activity change below about -60%; inconclusive = no clear call, values can overlap the other calls; inactive = above about -39%
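HFF cells seeded 16 h at 37C, treated with compounds, infected with luciferase-reporter HCMV at MOI 1 PFU/cell; luciferase read at 72 h post infection, normalized to buffer-only and Salinomycin controls.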
HCV inh = qHTS Assay for Inhibitors of Hepatitis C Virus (HCV). Huh7.5.1 HCVcc-Cre infection, luciferase reporter, 44 h. Potency, µM (top dose mostly 41.8 µM), for inactives: at the top dose activity change, negative = inhibition, most hits filed as inhibitors. 340,000 tested, 3.4% active; active = well fitted inhibition curve with a large enough effect; inconclusive = small, poorly fitted or top-dose-only effect, or another doubt; inactive = no such curve, though single readings can be large or run the other way; also: potency is read from the fitted curve at half-maximal effect
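1,000 cells/well; 4 h culture; + compound; + HCVcc-Cre (~0.5 moi); 44 h; luciferase substrate, RT 15 min; read 15 sec.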
An asterisk follows results filed as active; i = inactive; ? = inconclusive; . = no result given; [ ] = remark or other dose. % is scaled to controls: 0 for no effect and ±100 for the full control effect.

SMILES | MARV entry inh | Vaccinia Venus | Vaccinia mCherry | Lassa entry inh | HCMV antiviral | HCV inh
CC(C)(C)c1ccc(/C=C(\c2nc3ccccc3[nH]2)S(=O)(=O)c2ccccc2)cc1 | . | ? | 14.1µM* | . | . | 11.2µM*
CCCCn1c(=O)c2oc3ccccc3c2n(CC(=O)Nc2cccc(Cl)c2C)c1=O | . | -24.9% | ? | -3.5%[46.1 µM] | -24.8 | .
Cc1sc(NC(=S)NC(=O)c2ccc(C(C)(C)C)cc2)c(C#N)c1C | 8.2µM* | . | . | ? | ? | ?
Cc1ccc(Cl)cc1-n1nnc(-c2nsc(NC(=O)c3ccccc3Cl)n2)c1C | ? | -16.6% | -10.9% | ? | 0.2 | .
COc1ccc(N2CCN(C(=O)COc3ccccc3C#N)CC2)cc1 | 6.2%[46.1 µM] | -4.1% | -2.9% | . | -7.5 | .
COc1ccc(C=CC2=C[C@]3(C)C[C@]2(C)[C@H](c2ccc(OC)cc2)CC3=O)cc1 | 3.8%[14.2 µM] | . | . | . | . | .
O=S(=O)(c1ccc2ccccc2c1)N1CCN(C2CCN(Cc3ccccc3)CC2)CC1 | ? | . | . | ? | -28.5 | 22.4µM*
COc1ccc(C2=C3CCC[C@]4(C)CCO[C@]34C=CC2=O)cc1 | . | . | . | . | -11.5 | .
Cc1cc(C)n(-c2nc(NCC(C)O)c3c4c(sc3n2)COC(C)(C)C4)n1 (stereo not given) | ? | . | . | 0.2% | -10.3 | -12.6%
CC(=O)Nc1ccc(Sc2ccc([N+](=O)[O-])o2)cc1 | ? | -2.7% | -29.8% | ? | -98.2* | ?
Fc1ccc(CNc2ncnc3c2c(-c2ccccc2)cn3-c2ccccc2)cc1 | . | -8.5% | i | 18.5%[46.1 µM] | -0.3 | .
C(C#CCCCCCCCCC[n+]1ccccc1)#CCCCCCCCCC[n+]1ccccc1 | 2.51µM* | 10µM* | 10µM* | ? | . | ?
Cc1ccc(-n2nc3c(=O)n(CC(=O)Nc4ccccc4F)nc(C)c3c2C)c(C)c1 | -15.9%[46.1 µM] | ? | ? | -6.0%[46.1 µM] | -5.7 | .
c1ccc(-c2nc3c([nH]2)CCc2nonc2-3)cc1 | ? | 11.8% | -4.3% | 28.9% | -11.5 | 5.2%
CC1CCN(c2nnc(-c3cccs3)c3ccccc23)CC1 | 0.3% | . | . | . | -66.5* | ?
CC1(C)CC(CC(=O)NNc2nc(-c3ccccc3)cs2)C(=O)O1 (stereo not given) | 1.26µM* | -10.0% | -9.4% | 12.2% | -19.2 | 6.4%
COc1cccc(/C=N/Nc2ncccc2[N+](=O)[O-])c1OC | 1.58µM* | -24.4% | -26.0% | ? | 66.4 | -10.3%
CC(=O)c1c(C)[nH]c(C(=O)OCC(=O)Nc2cc(C(F)(F)F)ccc2N2CCOCC2)c1C | ? | -14.3% | . | 22.4µM* | -14.8 | -20.6%
CC(=O)C1(O)Cc2c(O)c3c(c(O)c2C(OC2CC(N)C(O)C(C)O2)C1)C(=O)c1c(O)cccc1C3=O (stereo not given) | . | 413.3% | 326.5% | . | . | .
CCOc1cc(CNCCc2ccc(S(N)(=O)=O)cc2)ccc1OCc1ccc(Cl)cc1 | ? | 11.2µM* | . | ? | -102.9* | ?
CN(C)CC(=O)N1CC(=O)N2[C@H](CO)[C@@H](c3ccc(Br)cc3)[C@H]2C1 | . | . | . | . | -8.5 | .
COc1ccc(Cn2cc(C(=O)c3ccc(Cl)cc3)c(=O)c3cc4c(cc32)OCO4)cc1 | ? | ? | ? | ? | -98.3* | .
CCCn1c(=O)c2c(nc3n2CCCN3CCc2ccccc2)n(C)c1=O | ? | -18.9% | i | -23.5% | -62.3* | -25.1%
Cc1cc(Br)cc2c(C(=O)Nc3c(C)n(C)n(-c4ccccc4)c3=O)cc(-c3cccs3)nc12 | 6.51µM* | -18.2% | -1.4% | ? | -62.9* | ?
CCOc1ccc(/C=N/NC(=O)c2[nH]ncc2Br)c(O)c1 | 6.51µM* | ? | 1.26µM* | 1.83µM* | -101.3* | 22.4µM*
SMILES | MARV entry inh | Vaccinia Venus | Vaccinia mCherry | Lassa entry inh | HCMV antiviral | HCV inh
O=C(c1ccc2c(c1)N(Cc1cccc(Cl)c1)C(=O)c1ccccc1S2)N1CCOCC1 | . | -10.6% | -9.6% | ? | -25.3 | .
O=C(Nc1ccccc1[N+](=O)[O-])c1cncc(Br)c1 | 10.4% | . | . | 11.8% | -73.9* | 4.4%
CCSc1ccccc1C(=O)N1CCN(c2ccccc2F)CC1 | -20.7% | . | . | 3.0% | -103.1* | 6.0%
CCC(C)C(=O)OC1CC(C)C=C2C=CC(C)C(CCC3CC(O)CC(=O)O3)C21 (stereo not given) | . | 17.6% | 1.1% | . | . | .
COc1cccc2c1C(=O)c1c(O)c3c(c(O)c1C2=O)CC(O)(C(C)=NO)CC3OC1CC(N)C(O)C(C)O1 (stereo not given) | ? | i | 383.7% | ? | -99.6* | ?
C[C@H](CCC(=O)O)[C@H]1CC[C@H]2[C@@H]3CC[C@@H]4C[C@H](O)CC[C@]4(C)[C@H]3C[C@H](O)[C@]12C | . | -14.7% | -3.7% | . | ? | 14.2%
Cc1ccsc1CN(C(=O)COc1cccc(C)c1C)C1CCS(=O)(=O)C1 (stereo not given) | -35.0%[46.1 µM] | -3.7% | -11.6% | 3.7%[46.1 µM] | -15.8 | .
Cc1ccc(-c2nnc(Nc3ccc(Cl)c(Cl)c3)c3ccccc23)cc1S(=O)(=O)N(C)C | . | -13.0% | -17.6% | ? | -13.2 | .
Cc1cccc(Cn2c(=O)n(CCc3ccccc3)c(=O)c3sc4ccccc4c32)c1 | -4.2%[46.1 µM] | 3.4% | -0.5% | 25.3%[46.1 µM] | -95.5* | .
O=C(CC1C(=O)NCCN1Cc1cccc(Oc2ccccc2)c1)NCCc1ccccn1 (stereo not given) | ? | -26.0% | -11.6% | 6.31µM* | 23.1 | -22.1%
CCc1cc(C(=O)Cc2ccc(F)cc2)c(O)cc1O | ? | ? | -12.3% | ? | -77.2* | 3.2%
O=C(c1ccccc1C(=O)N1CCN(c2ccccc2F)CC1)N1CCN(c2ccccc2F)CC1 | -1.2% | -18.4% | . | -5.2% | -10.2 | -15.9%
CCOc1ccccc1NC(=O)CSc1cn(CC(=O)N2CCCCCC2)c2ccccc12 | . | -10.4% | -12.2% | 14.7%[46.1 µM] | ? | .
CC(CCc1ccccc1)NC(=O)COC(=O)c1ccc([N+](=O)[O-])cc1 (stereo not given) | 11.9%[46.1 µM] | -17.7% | ? | 23.8%[46.1 µM] | 1.1 | 15.8%
N#Cc1nc(-c2ccco2)oc1N1CCN(c2ccccc2)CC1 | -17.7% | -14.9% | . | ? | -64.6* | 8.5%
Cc1cc(C)cc(NC(=O)CC(C)n2nc(C)cc2C)c1 (stereo not given) | . | -4.7% | -9.5% | -4.4%[46.1 µM] | -10.5 | .
O=C(c1cccs1)N1CCC(C(=O)N2CCN(Cc3ccc4c(c3)OCO4)CC2)CC1 | ? | 5.5% | -15.0% | -3.3% | ? | -14.7%
COc1ccc(OC)c2nc3c(C(=O)NCCN(C)C)cccc3nc12 | ? | ? | ? | ? | -96.2* | ?
COCCCNC(=O)c1ccc(OC)c(OC2CCN(C(C)C)CC2)c1 | . | . | . | . | 29.9 | 22.4µM*
CC(=O)OC1C[C@@]2(C)C(c3ccoc3)C[C@H]3O[C@@]32[C@@]2(C)C(=O)C(O)=C3C(C)(C)C(=O)C=C[C@]3(C)C12 (stereo not given in full) | . | 8.91µM* | 7.08µM* | . | . | .
Cc1cc(NC(=O)NC(=O)c2ccc(F)cc2F)n[nH]1 | ? | -12.8% | . | 15.8µM* | 25.0 | 16.5%

Screens deposited in PubChem BioAssay by National Center for Advancing Translational Sciences (NCATS).
